# Screening results from PubChem BioAssay.
# ssDAF12 agonist = S. stercoralis DAF-12 activation, primary screen; HEK293 ssDAF-12/GRIP1 lit1-tk-luc reporter, luminescence; % of 3 µM dafachronic acid response; activation, % at 6.8 µM; hit rate 1% among 370,000; AID 652126;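 active = activation above the mean over all tested compounds plus 3 SD, cut at about 0.9% in these data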;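 also: 0% = DMSO-only wells and 100% = 3 µM delta7-dafachronic acid wells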
# DAX1 inh-1 = inhibitors of DAX1 repression of SF-1 activated StAR promoter; HEK293T StAR-luciferase reporter, SF-1/DAX-1 repression relief; inhibition, % at 6.8 µM; hit rate 1.1% among 370,000; AID 652010;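 active = inhibition above the mean over all tested compounds plus 3 SD, cut at about 3.6% in these data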;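 also: 0% = DAX-1 cells with DMSO and 100% = cells lacking DAX-1 with DMSO; higher inhibition means more luminescence from relief of DAX-1 repression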
# hgDAF12 agonist = agonists of H. glycines DAF-12 nuclear receptor; HEK293 GAL4-hgDAF12 UAS-luciferase reporter, agonist luminescence; normalized to butyrate control; hit rate 1.8% among 370,000; AID 687014; activation, % at 6.8 µM;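 active = activation above a cutoff set at the mean of all screened compounds plus 3 SD, cut at about 10% in these data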;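 also: 0% = DMSO wells and 100% = sodium butyrate wells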
# hcDAF-12 act = activators of H. contortus DAF-12 nuclear receptor; activation, % at 6.8 µM; hit rate 1.4% among 370,000; AID 652067; HEK293 hcDAF-12 lit1-tk-luc reporter, luminescence; 0% DMSO, 100% Δ7-dafachronic acid;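 active = activation above the mean of all tested compounds plus 3 SD, cut at about 5.5% in these data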;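 also: 100% = response to 3 µM Δ7-dafachronic acid high control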
# DAX1 inh-2 = NR0B1 (DAX1) inhibition | P51843 | HEK293 Gal4-DAX1 luciferase reporter, luminescence | inhibition, % at 6.75 µM | hit rate 0.99% among 340,000 | AID 504766;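 active = inhibition above the mean over all tested compounds plus 3 SD, cut at about 4.2% in these data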;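 also: 0% = DAX1-transfected cells with DMSO and 100% = empty-vector control cells with DMSO; inhibition shows as a rise in luminescence from relieved DAX1 repression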
# Target sequence (P51843 207-470 limits assumed): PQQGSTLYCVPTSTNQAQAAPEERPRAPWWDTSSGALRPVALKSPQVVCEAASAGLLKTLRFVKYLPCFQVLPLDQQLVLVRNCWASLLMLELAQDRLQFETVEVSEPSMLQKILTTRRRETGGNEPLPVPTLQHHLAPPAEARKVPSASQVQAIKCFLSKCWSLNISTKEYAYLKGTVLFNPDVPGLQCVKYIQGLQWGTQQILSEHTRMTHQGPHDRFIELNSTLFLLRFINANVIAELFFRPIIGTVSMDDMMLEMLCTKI
# The depositor's hits bear a star; . = not tested or not shown. Sampled rows, rich in hits. Any-hit rate of the full collection: about 4.1%.
SMILES,ssDAF12 agonist,DAX1 inh-1,hgDAF12 agonist,hcDAF-12 act,DAX1 inh-2
Cc1ccc2c(c1)Oc1ccc([N+](=O)[O-])cc1C(=O)N2,0,0,2,6.1*,-1
O=C(NC(=S)NCc1ccccc1)c1cccnc1,1.0*,0,2,4,-1
COc1ccc(NC(=O)C(=O)NCCCO)cc1Cl,-1,1,4,1,4.5*
C=CCn1c(C)cc(C2=NNC(=Nc3ccc(C)cc3)SC2)c1C,0,0,-1,2,0
COCCCN1C(=O)C(CC(=O)NCc2ccco2)CC(C(=O)N(C)C)=C1C (centres undefined),-1,1,-3,-1,3
COCCn1c(SCC(=O)Nc2ccc(NC(C)=O)cc2)nc2c([nH]c3ccccc32)c1=O,0,-2,3,5,0
COCCNC(=O)C1CCCN(Cc2cccc(C#N)c2)CC1 (centres undefined),-1,0,-2,-2,.
CCC(=O)Nc1cccc(NC(=S)NC(=O)c2ccccc2)c1,-1,1,13*,3,-1
O=C(Cn1cnc2ccccc2c1=O)N1CCN(c2ccc(F)cc2)CC1,-1,0,1,-2,0
CC(C)(C)c1ccc(C(=O)NCC(=O)O)cc1,-1,1,0,-1,4.8*
CC(=O)c1cccc(Nc2ccc(-c3ccccc3F)nn2)c1,-1,3.8*,9,4,0
O=C(c1[nH]c(C(F)(F)F)nc1-c1ccccc1)N1CCC(C(O)(c2ccccc2)c2ccccc2)CC1,0,0,-2,0,.
Brc1ccc(NCc2cccc3ccccc23)nc1,-1,0,-1,-2,-1
O=C(CSc1nc2scc(-c3ccccc3)c2c(=O)[nH]1)N1CCCCC1,-1,1,-2,0,5.6*
Cc1ccc(-n2c(N)c(C#N)c(-c3ccccc3)c(C#N)c2=O)cc1,-1,-1,-1,0,1
COc1ccc(-c2ccc(OC)cc2)cc1,0,0,1,1,2
O=C(OCC(=O)N1CCc2ccccc21)c1ccccc1F,0,2,2,4,0
CCCN(CC(=O)Nc1cccc(Br)c1)CC(=O)Nc1ccc(F)c(F)c1F,-2,-1,0,0,-1
CSCCC(NC(=O)COc1cccc2ccccc12)C(=O)O (centres undefined),1.0*,-1,-3,-1,1
FC(F)(F)c1cccc(-c2cc3nc(NCCOc4ccccc4)ccn3n2)c1,-1,-1,12*,4,.
c1ccc(-n2cnnc2SCc2nc3ccccc3s2)cc1,1.0*,1,7,5,3
Cc1ccccc1NC(=O)COc1ccc(Br)cc1CNCCCO,0,0,0,2,5.2*
COc1ccc(C2N3CC4(C)CN2CC(C)(C3)C4=O)cc1OC (centres undefined),-1,1,1,-2,5.2*
CC(CCc1ccccc1)NC(=O)C(=O)N1CCOCC1 (centres undefined),0,0,-1,-2,1
CC(=O)Nc1ccc(S(=O)(=O)NCCc2ccc3c(c2)OCCO3)cc1,-1,0,-2,-1,1
SMILES,ssDAF12 agonist,DAX1 inh-1,hgDAF12 agonist,hcDAF-12 act,DAX1 inh-2
N#CCCN(Cc1cccnc1)C(=S)Nc1ccccc1Cl,-1,0,-2,1,-1
CCOC(=O)CSc1ccc(-c2nc3ccccc3[nH]2)cn1,-1,-1,5,-1,2
COCCCNC(=O)C[C@H]1C[C@@]2(C(=O)OC)C(=C[C@H](C(C)(C)C)O[C@@H]2C)N(Cc2ccco2)C1=O,-2,0,2,-1,.
C=CCn1c(SCC(C)=O)nc2scc(-c3ccc(C)o3)c2c1=O,-1,1,5,1,4.7*
OC(c1ccco1)c1nc(-c2cccs2)cs1 (centres undefined),1.4*,1,5,5.8*,.
O=C(OCC#CCSc1nnc(-c2ccc(Br)cc2)o1)c1cccs1,1.0*,0,1,1,0
NC(=O)c1ccccc1NC(=O)c1ccc2c(c1)OCO2,0,1,11*,2,2
O=C(CNC(=O)N1CC(=O)Nc2ccccc21)Nc1ccccc1F,1.0*,0,4,3,0
CCCCCc1ccc(-c2ccc(/C=C/C(=O)O)cc2)nc1,-2,1,-7,-3,-2
COc1cc(C2C(C#N)=C(N)Oc3cc4c(cc32)OCO4)cc(OC)c1OC (centres undefined),-1,4.4*,-1,0,1
Cn1c(CNC(=O)c2ccc(Cl)cc2)nnc1SCC(=O)NC1CCCC1,-1,0,-1,0,6.5*
[O-][n+]1ccc(C(O)c2ccccc2)cc1 (centres undefined),-1,0,-1,3,5.1*
CCOC(=O)NC(=S)Nc1ccc(OC)cc1,-1,0,1,3,1
N#Cc1ccc(/C=C2\CC3(OC(=O)c4cccc(F)c4)CCCN2C3)cc1 (centres undefined),-2,-2,2,-1,.
Cc1ccc2nc3n(c(=O)c2c1)-c1cc(Cl)ccc1C(=O)NC3Cc1ccc(O)cc1 (centres undefined),-1,1,1,-1,.
c1cnc2nc(-c3ccc4c(c3)OCO4)cn2c1,-1,4.1*,13*,3,1
CCn1c(SCC(=O)NN=Cc2cc(OC)ccc2OC)nnc1-c1ccc(OC)cc1,-2,-1,-2,-3,.
CC(=NNc1cc(C)c2ccccc2n1)c1ccccn1,0.9*,2,-1,2,.
CC(C)c1ccc(CN(C(=O)c2cc3ccccc3oc2=O)C2CCS(=O)(=O)C2)cc1 (centres undefined),-1,0,1,0,0
CC1(CCc2ccccc2)NC(=O)N(CC(=O)O)C1=O (centres undefined),-1,1,0,0,3
CC(=O)c1ccc(-c2ccc(C(=O)N3CCCc4ccccc43)o2)cc1,1.8*,1,5,-1,1
CC(=O)Oc1cccc(C(=O)Nc2ccc(NC(=O)c3cccs3)cc2)c1,0,4.5*,5,0,-1
COc1ccc(C(=O)NC2=NCCS2)cc1,0,2,12*,0,1
Cc1cc(N2CCOCC2)ccc1/C=C\[N+](=O)[O-],16*,0,4,1,-1
O=C(NCCCN1CCCC1=O)c1cccc(S(=O)(=O)N2CCCCC2)c1,-1,4.4*,3,3,0
COc1ccc(C2N(c3ccc(OC)cc3)C(=O)C3CCCN32)cc1 (centres undefined),-1,0,2,-1,5.3*
COc1ccccc1NC(=O)N(C)C[C@H]1Oc2ncc(Br)cc2C(=O)N([C@H](C)CO)C[C@H]1C,1.1*,-1,5,2,4.7*
CC(C)NC(=O)c1ccc(NC(=O)CC2SC(N3CCCC3)=NC2=O)cc1 (centres undefined),-2,-1,2,0,0
